Bioassay records as filed in PubChem.
Most compounds without a hit are left out; they make up all but 3.5% or so of the library.
FBW7 act = human FBW7 E3 ligase activation, primary screen | Q969H0 | AlphaScreen FBW7–phospho-cyclin E peptide binding, activator screen | normalized activity (activation), % at 26.1 µM | actives 0.13% (n = 650,000); in the data active means normalized activity above about 1.9%;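 further: purified mutant Fbw7 with reduced substrate affinity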
TEAD-YAP inh = TEAD-YAP interaction inhibition. HEK-TIYL cells, TEAD-Gal4/YAP UAS-luciferase luminescence. inhibition, % at 9.12 µM. actives 1.4% (n = 640,000); in the data active means inhibition above about 32%;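 further: 0% = median of test compound wells and 100% = reference inhibitor wells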
GPR151 activ = activators of human GPR151; PathHunter beta-arrestin GPR151 cells, luminescence; activation, % at 11.2 µM; actives 1% (n = 650,000); in the data active means activation above about 4.9%;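 further: 0% = median of compound wells and 100% = cells with positive control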
Target sequence (Q8TDV0 whole entry, looked up): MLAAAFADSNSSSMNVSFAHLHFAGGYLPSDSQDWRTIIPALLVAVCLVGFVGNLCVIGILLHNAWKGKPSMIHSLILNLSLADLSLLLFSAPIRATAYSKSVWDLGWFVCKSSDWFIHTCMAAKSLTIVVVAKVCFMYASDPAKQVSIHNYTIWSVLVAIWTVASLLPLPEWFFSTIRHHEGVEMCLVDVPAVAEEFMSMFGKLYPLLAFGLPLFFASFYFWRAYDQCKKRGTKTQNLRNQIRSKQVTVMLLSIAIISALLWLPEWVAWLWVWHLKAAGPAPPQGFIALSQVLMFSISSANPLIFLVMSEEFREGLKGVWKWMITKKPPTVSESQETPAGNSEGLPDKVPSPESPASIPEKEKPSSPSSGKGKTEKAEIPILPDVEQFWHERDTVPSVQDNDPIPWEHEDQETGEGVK
MITF primary = inhibitors of human MITF | O75030 | AlphaScreen MITF homodimerization, bead proximity signal | inhibition, % at 2.6 µM | actives 0.91% (n = 650,000) | AID 1259374; in the data active means inhibition above about 50%;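 further: 0% = vehicle wells with protein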
GPR151 confirm = confirmation of human GPR151 activators. shares compounds with GPR151 activ. GPR151 PathHunter beta-arrestin cells, luminescence, 90 min; % of EA-reagent control over plate median. activation, % at 11.2 µM. 6,700 tested, under 10 active. AID 1508609;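 active means mean percent activation across replicates above the confirmation screen cutoff of 4.91%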
GPR119 counter = GPR119 activation, counter-screen for GPR151 activators; actives 0.3% (n = 6,700); shares compounds with GPR151 activ; GPR119 PathHunter beta-arrestin cells, luminescence, 90 min; 0 = compound-well median, 100 = enzyme-acceptor control; activation, % at 11.2 µM;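 active means mean percent activation in the counterscreen above 29.09%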;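 further: counterscreen on off-target GPR119 to flag nonselective hits from the GPR151 activator screen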
Starred values were filed as active, the others as inactive; · = no result shown.

SMILES	FBW7 act	TEAD-YAP inh	GPR151 activ	MITF primary	GPR151 confirm	GPR119 counter
O=[N+]([O-])c1c(N2CCCCC2)cc(Cl)c2nonc12	-0.3	-17.6	-0.5	8.5	·	·
c1ccc(Cn2cc(-c3cnc(N4CCOCC4)c4nccn34)cn2)cc1	-0.2	3.6	0.0	-12.7	·	·
CCN(CC)c1nc(NCCCN2CCCC2=O)nc(NCc2nc3ccccc3[nH]2)n1	0.0	-1.2	6.9*	-0.1	-1.0	1.1
CC1CN(c2nc3c(c(=O)[nH]2)CCN(C(=O)c2ccn[nH]2)C3)CC(C)O1 (stereo not drawn)	0.0	-12.2	-1.0	-13.1	·	·
CN(c1ccccc1)N1C(=O)CSC1=S	-0.1	-5.6	1.9	4.3	·	·
CSc1ccccc1NC(=O)N1CCCC(N(C)CCc2ccccn2)C1 (stereo not drawn)	-0.1	-4.4	5.2*	-3.5	-1.0	-14.4
COC(=O)c1c(NC(=O)CSc2nc3ccccc3c(=O)[nH]2)sc(C)c1C	-0.1	16.7	-0.7	3.1	·	·
COc1cccc(NC2=NCC(=O)N2Cc2ccc(F)cc2)c1	-0.2	-16.5	6.0*	-5.5	1.0	9.2
CC(=O)N1CCSc2cc(S(=O)(=O)Nc3ccc(Cl)cc3)ccc21	-0.1	3.8	5.0*	1.5	0.2	2.2
CCOCCCNC(=O)c1ccc2nc(-c3ccco3)c(-c3ccco3)nc2c1	-1.1	12.3	-1.7	20.4	·	·
CCOC(=O)c1ccc(NC(=O)CSc2nc(C(F)(F)F)cc(=O)[nH]2)cc1	0.2	13.6	1.4	6.8	·	·
COC(=O)c1c(C)oc2c1cc(NS(=O)(=O)c1cc(C)ccc1C)c1ccccc12	0.0	-7.8	4.7	-8.4	·	·
Cc1ccc2c(c1)CN(CCNC(=O)CCc1ccc(=O)[nH]n1)CC(C)O2 (stereo not drawn)	0.0	-6.4	5.3*	-6.6	0.2	-0.1
CNC(=O)c1cc2sccc2nc1C	0.6	4.3	0.4	13.8	·	·
COC(=O)CCC(C)C1CCC2C3CC[C@@H]4C[C@H](O)CC[C@]4(C)C3C[C@H](O)[C@]12C (stereo partly drawn)	0.2	4.4	6.4*	15.8	0.3	8.2
CC(C)(C)c1nnc(NC(=O)c2ccc([N+](=O)[O-])cc2)s1	0.6	-2.4	-0.1	12.6	·	·
COc1cccc(/C=N\NC(=O)c2n[nH]c3c2CCCC3)c1OC	0.8	-21.5	-0.9	-14.9	·	·
COc1ccccc1C1C=C(c2ccc(I)cc2)Nc2ncnn21 (stereo not drawn)	0.1	2.7	7.4*	2.5	-0.1	-8.4
O=C(CSc1ccc(Br)cc1)Nc1ccc([N+](=O)[O-])cc1	0.0	12.9	6.4*	6.4	0.8	-14.0
CCOC(=O)c1c(C)oc2ccc(NS(=O)(=O)c3ccc(OC)c([N+](=O)[O-])c3)cc12	0.1	2.1	-1.0	25.2	·	·
CC1=C(C)/C(=N/OC(=O)c2ccc(C)cc2)C=CC1=O	0.0	-1.9	7.0*	2.0	-0.1	11.6
CN1CCN(c2ccc(-c3nc(NCc4cccc(C(F)(F)F)c4)c4ncn(C5CCCCC5)c4n3)cc2)CC1	-0.1	11.6	-1.4	12.5	·	·
CCCOc1cc2oc(=O)cc(C)c2cc1Cl	0.0	-10.5	5.4*	8.4	-0.3	-4.6
Cc1ccc2[nH]c(=O)c(CN(CC3COCCO3)S(=O)(=O)c3ccc(F)cc3)cc2c1 (stereo not drawn)	0.5	-12.1	5.3*	11.1	-0.8	0.0
Cn1c(C(=O)O)c(CC(=O)Nc2ccc(Oc3ccccc3)cc2)c2ccccc21	0.3	-6.2	0.8	12.4	·	·
SMILES	FBW7 act	TEAD-YAP inh	GPR151 activ	MITF primary	GPR151 confirm	GPR119 counter
CCOc1ccc(C2=C/C(=C/c3cccs3)C(=O)O2)cc1	-0.2	0.7	5.8*	4.1	-0.6	12.3
O=C(CSc1nc2cc(C(=O)NCC3CCCO3)ccc2c(=O)n1Cc1ccco1)NC1CCCCC1 (stereo not drawn)	0.1	-0.8	5.2*	-9.0	-0.5	-2.4
Cc1ccc(C(=O)NN=C2CCN(C)CC2)cc1	0.0	-9.9	0.0	-19.8	·	·
Cc1ccc(C2C3=C(CC(C)(C)CC3=O)Nc3n[nH]c(C)c32)cc1 (stereo not drawn)	0.1	8.6	8.4*	5.7	-0.2	0.0
CN1C(=O)C(C)(C)c2cc(S(=O)(=O)N3CCC(N4CCCCC4)CC3)ccc21	0.0	6.3	2.2	2.8	·	·
O=C(C(=O)N1CCN(c2cccc(Cl)c2)CC1)N1CCCCC1	0.1	2.9	5.3*	-13.5	-0.5	-0.1
CC(=O)c1cccc(NC(=O)COc2ccccc2[N+](=O)[O-])c1	0.0	-30.2	6.2*	-11.4	0.8	7.3
